Assay results published in ChEMBL document CHEMBL3988442, “University of Dundee, Small-Polar-MMV Screening Library” (2021).
In all, about 69,000 compounds went through this assay and about 30 (0.04%) showed an effect of 50% or more. The list comes from a sample in which strong results are over-represented; it also holds similar structures and randomly drawn compounds.

Each molecule was assayed against T1, Histidine--tRNA ligase (Trypanosoma cruzi (strain CL Brener)) (UniProt Q4DA54) (assay: Trypanosoma cruzi histidyl tRNA synthetase (Tc-HisRS)). Conditions: 30 µM.
T1 sequence (whole entry): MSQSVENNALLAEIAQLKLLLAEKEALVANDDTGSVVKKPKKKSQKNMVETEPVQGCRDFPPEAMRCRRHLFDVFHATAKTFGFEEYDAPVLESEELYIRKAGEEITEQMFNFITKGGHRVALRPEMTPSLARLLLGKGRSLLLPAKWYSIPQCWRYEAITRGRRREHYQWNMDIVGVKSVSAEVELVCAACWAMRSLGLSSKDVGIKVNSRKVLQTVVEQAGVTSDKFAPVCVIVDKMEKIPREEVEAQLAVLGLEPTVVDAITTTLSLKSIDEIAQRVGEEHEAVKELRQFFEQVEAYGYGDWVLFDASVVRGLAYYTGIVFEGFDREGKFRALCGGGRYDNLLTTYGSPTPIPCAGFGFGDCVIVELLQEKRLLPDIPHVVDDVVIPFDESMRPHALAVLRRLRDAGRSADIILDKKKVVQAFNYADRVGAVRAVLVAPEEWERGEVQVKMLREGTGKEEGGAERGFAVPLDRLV
Assay type: functional
Design: scale not given: direction of the effect not stated beside the values

SMILES	Percent Effect [%]
O=C1[C@H]2CC[C@H](CN(Cc3nnc(C4CC4)o3)C2)N1Cc1cscn1	8
NC1CCN(C2CCN(c3ccc(-c4ccco4)cc3)CC2)CC1	43.5
O=C(c1cnccn1)N1C[C@@H]2CCN(c3cccnc3)C[C@@H]2C1	2.96
CN1CCN2CCN(Cc3cnc(NCc4ccccc4)nc3)CC2C1 (stereo not given)	9.88
COC[C@@]12CCC[C@@H]1CN(C(=O)N1CCCC1)C2	5.03
C1CC(CN2C[C@@H]3C[C@@H](c4nnc(C5CC5)o4)O[C@@H]3C2)C1	0
O=C(C1CCC1)N1CC[C@@H]2CN(Cc3cccnc3)S(=O)(=O)[C@@H]2CC1	11.6
CN(CC1CC1)c1ccc2ccc(C(=O)NCCc3ccccc3)cn12	51.4
CC/N=c1/c(NC(=O)C2CC2)c(O)oc2ccccc12	3.51
Cn1nc(Cn2ccnc2)c2c1CN(c1ncccn1)C2	2.15
O=C1[C@@H]2CCN(Cc3ccc(F)cc3)C[C@@H]2OCCN1c1cccnc1	8.02
O=C1CC[C@H]2[C@H](CCN2C(=O)C2CCCO2)N1Cc1ccncc1 (stereo not given in full)	-3.83
COc1cc(N2CC[C@H]3O[C@@H](C(=O)NC4CCCC4)CC[C@H]32)ncn1	0
CN1C(Cn2cccn2)C[C@@H]2CN(Cc3cnn(C)c3)CC[C@@H]21 (stereo not given in full)	7
Cc1cc(C(=O)N2C[C@@H]3COC[C@]3(c3nnc(C)o3)C2)on1	0.99
O=C(NC1CC1)[C@@]12CCO[C@@H]1CCN(Cc1ccc3c(c1)OCO3)C2	1.11
O=C(N1CCOCC1)[C@@]12CCO[C@@H]1CCN(CC1CCCC1)C2	0
CCC1=N[C@@]2(CC[C@@H]3CN(C(=O)NCc4ccccc4)C[C@@H]32)C(=O)N1C	3.83
CS(=O)(=O)N1C[C@H]2C[C@H](C(=O)N3CCOCC3)[C@@H](C1)O2	4.85
O=C(CCc1ccccc1)N[C@H]1CC[C@@]2(CCC(=O)N2)CC1	9.71
Cc1ccccc1C(=O)N1CC[C@@H]2CN(c3ncccn3)CCO[C@@H]2C1	0.98
CC(C)COC[C@@H]1CC[C@H]2[C@H](CCN2C(=O)c2ccncc2F)O1	-2.8

SMILES	Percent Effect [%]
CCn1ncnc1C1CC(=O)NCc2nc(N3CCOCC3)sc21 (stereo not given)	9.45
CC(C)NC(=O)[C@H]1C[C@@H]2[C@@H](C1)OCCN2Cc1cccs1	3.48
CC(C)=CCN1C[C@H]2CC[C@@H]1CN(C(=O)c1ccc3c(c1)OCO3)C2	-7.73
O=C(O)[C@]12CCCN(CC3CCOC3)C[C@H]1CN(c1ncccn1)C2 (stereo not given in full)	-2.21
COc1ccc(OC)c(C2CCN(CC(C)(C)N3CCOCC3)C2)c1 (stereo not given)	8.29
CCCn1cc(NC(=O)c2ccc(S(=O)(=O)CC)cc2)ccc1=O	35
Cc1ccc(N2CC3(CCN(c4nccs4)C3)C2)nn1	4.96
CN(Cc1cccs1)C1CCC[C@@H]2CN(C(=O)c3cccn3C)C[C@H]12 (stereo not given in full)	5.06
Cc1cc(C)nc(N2C[C@H]3OC(=O)N(CCc4cccc(Cl)c4)[C@H]3C2)n1	7.82
CC(C)CN1CCS(=O)(=O)[C@@H]2CCN(S(=O)(=O)C3CC3)CC[C@@H]21	1.07
CCN1C(=O)COC[C@@H]1[C@H](O)c1ccc(NC(=O)COC)cc1	-5.47
NC(=O)c1ccc(OCC(=O)N2CCCC2c2ccc[nH]2)cc1 (stereo not given)	9.13
CNc1cc(-c2ccc(COCCN)cc2)c2cc[nH]c2n1	4.88
COc1ccc(CN2CCN(C(=O)N(C)C)[C@@H]3CS(=O)(=O)C[C@@H]32)cc1F	3.06
CNc1nc2c(s1)C(c1cccc(Cl)c1Cl)CC(=O)N2 (stereo not given)	34.8
COc1cccn(CC(=O)N2CCCC3(CCCCC3)C2)c1=O	76.2
CN1CCCCC1c1ncc2c(n1)CCN(Cc1ccc(Cl)c(F)c1)C2 (stereo not given)	30
Cc1ccc(C(=O)N2CCO[C@H]3[C@@H](OCc4ccccn4)CC[C@@H]32)o1	5.43
CCn1ncc(CN2C[C@@H]3CCCN3C[C@@H]2CCSC)c1C	8.99
CNC(=O)[C@@]12CCC3(CCN(C(=O)COC)CC3)[C@@H]1CN(S(C)(=O)=O)C2	3.74
COc1ccccc1C1CC(=O)Nc2nc(N3CCCCC3)sc21 (stereo not given)	74.5
CNc1nc2c(s1)C(c1c(Cl)cccc1Cl)CC(=O)N2 (stereo not given)	31.5

SMILES	Percent Effect [%]
CC(C)C(=O)N1CC[C@@H]2CN(Cc3ccncc3)S(=O)(=O)[C@@H]2CC1	1.07
CN(CC1CC1)c1ccc2ccc(C(=O)NC3CCCCC3)cn12	42.8
COc1cccn(CC(=O)N2CCCC3(CCOCC3)C2)c1=O	9.9
NCC1Cc2cc(-c3nccc(N4CCC(O)CC4)n3)cc(F)c2O1 (stereo not given)	33.7
NCC1Cc2cccc(-c3nccc(N4CCC(O)CC4)n3)c2O1 (stereo not given)	20.4
COCCNC(=O)c1ccc2ccc(N3CCN(CC4CC4)CC3)n2c1	38.8
O=C(Cn1c(=O)nc2n1C(=O)N(c1ccccc1)C2)NC1CCCCC1	6.06
CCc1nccn1CC(=O)N1C[C@H]2CC[C@@H]1CN(c1ncccn1)C2	5.46
CC(C)=CCN1CCN(Cc2nc3ccccc3[nH]2)[C@H]2CS(=O)(=O)C[C@H]21	4.35
Cn1cc(NC(=O)NCc2ccsc2)ccc1=O	72.7
CN(Cc1ccsc1)C(=O)Nc1ccc(=O)n(C)c1	13
O=C(c1ccsc1)N1C[C@@H]2CCN(c3cccnc3)C[C@@H]2C1	-1.97
CN(C)CCO[C@H]1CN(C(=O)c2ccc(C#N)cc2)[C@@H]2COC[C@H]12	15.7
CCN1CCO[C@@H]2CN(C(=O)NCc3ccccc3)CC[C@@H]2C1	1.06
Cc1ccc(S(=O)(=O)N2C[C@H]3C[C@H](NC(=O)c4ccnn4C)[C@H]3C2)cc1	5.95
O=C1C[C@H]2[C@@H](CCN2C(=O)Cc2cccs2)N1Cc1cccnc1	0.752
Cc1ccsc1C(=O)N1C[C@@H]2CN(Cc3ccoc3)CCO[C@@H]2C1	3.87
CCO[C@@H]1CC[C@H]2[C@H]1OCCN2CCOCc1ccccc1	4.12
CC1CCN(c2ccc(C(=O)N3CCCC3c3ccc[nH]3)cn2)CC1 (stereo not given)	66.8
CN(C)C(=O)COC[C@]12COC[C@H]1CN(Cc1ccccc1)C2	4.67
CC(C)NC(=O)[C@H]1C[C@@H]2CN(C(=O)NCc3ccccc3)C[C@H]1O2	9.09
